Bioassay records from PubChem BioAssay.
TMEM16A inh: TMEM16A chloride channel inhibitors, primary screen, cell-based, HTS; HEK293 TMEM16A/YFP iodide influx fluorescence, ionomycin; normalized B-score (activity score, 25-100; higher = stronger inhibition) at 10 µM; actives 1.2% (n = 310,000); AID 588511, 2011;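 active = ratio plate-corrected score three or more library SD toward inhibition, starting fluorescence score within five deviations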;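 also: score derived from kinetic fluorescence span divided by baseline fluorescence per well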
PKA-R1A act: activators of PKA-R1A holoenzyme, primary screen, biochemical, fluorescence polarization, Cy5-IP20, bovine R1A, mouse PKAc; cAMP-dependent protein kinase type I-alpha regulatory subunit (Bos taurus) + …; AID 504707, 2011; actives 0.083% (n = 340,000); PKA-R1A dissociation; scaled: DMSO 0%, 113 µM cGMP 100%; activation, % at 11.4 µM;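 active = percent activation above the mean of all tested compounds plus 3 SD, cut at about 19% in these data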;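 also: higher means more PKAc released from R1A so a rise in polarization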
PKA-R2B activ: activators of PKA-R2B holoenzyme, primary screen, biochemical, fluorescence polarization, Cy5-IP20, human | cAMP-dependent protein kinase catalytic subunit beta (Homo sapiens) + cAMP-dependent … | PKA-R2B holoenzyme dissociation; R2B truncated from residue 108, S112A mutant; 0% DMSO only, 100% 113 µM cGMP | activation, % at 11.4 µM | actives 0.079% (n = 340,000);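 active = activation above a cutoff set at the mean over all compounds plus 3 SD, cut at about 18% in these data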;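 also: higher means more holoenzyme dissociation and a rise in polarization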
Target sequence (P31323 whole entry, looked up, other chains not shown, the tested form may be a part): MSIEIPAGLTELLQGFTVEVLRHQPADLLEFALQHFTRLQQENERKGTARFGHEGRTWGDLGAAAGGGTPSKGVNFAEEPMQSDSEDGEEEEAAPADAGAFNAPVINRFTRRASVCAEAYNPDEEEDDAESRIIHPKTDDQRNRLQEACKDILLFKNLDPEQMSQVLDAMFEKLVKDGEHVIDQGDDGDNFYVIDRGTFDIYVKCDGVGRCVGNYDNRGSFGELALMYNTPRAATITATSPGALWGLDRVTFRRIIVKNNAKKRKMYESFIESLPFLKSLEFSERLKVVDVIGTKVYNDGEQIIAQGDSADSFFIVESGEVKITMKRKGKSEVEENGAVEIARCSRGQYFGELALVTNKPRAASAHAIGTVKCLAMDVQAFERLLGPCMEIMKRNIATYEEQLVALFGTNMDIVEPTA
ANO1 activ: TMEM16A chloride channel activators or potentiators, primary screen, cell-based, HTS. Anoctamin-1 (Mus musculus), Q8BHY3. HEK293 TMEM16A/YFP-H148Q/I152L, iodide quench fluorescence; active compounds read low. B-score at 10 µM. actives 0.3% (n = 340,000). AID 623877, 2012;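 active = fluorescence-ratio B-score plate-corrected deviation score at least 3 library SD below zero, with starting fluorescence score within 5 deviations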;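 also: channel opened by trigger with iodide after compound preincubation; score built on the fluorescence ratio of max minus min over baseline; more negative score means more quench and so TMEM16A activation or potentiation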
CHT inh: inhibitors of human choline transporter CHT; CHT-expressing cells, membrane potential dye, choline response; active compounds read low; B-score at 10 µM; High affinity choline transporter 1 (Homo sapiens), Q9GZV3; actives 0.86% (n = 310,000);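 active = B-score over 3 SD under the library average, and starting fluorescence ratio not unusually high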;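 also: choline stimulus applied at its EC90 after an EC20 pre-addition; B-score computed on integrated fluorescence ratio after choline addition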
CHT allo act: CHT positive allosteric modulators, primary screen, cell-based, membrane potential dye, choline EC20; High affinity choline transporter 1 (Homo sapiens), Q9GZV3; actives 0.49% (n = 310,000); CHT-expressing cells; active compounds read high; LV-AA mutant CHT in HEK293 cells; B-score at 10 µM;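 active = initial fluorescence not abnormally high and integrated response B-score, plate-corrected, over 3 SD above library mean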
CHT inh conf: CHT inhibitors, confirmation, cell-based, membrane potential dye, duplicate | actives 70% (n = 2,400) | shares compounds with CHT inh | CHT activity remaining % of control (active compounds read low), % at 10 µM | AID 493221, 2011 | CHT-expressing cells, choline membrane potential dye; LV-to-AA substituted CHT, HEK293 cells;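 active = choline transporter activity left, mean of duplicates at 10 µM, below buffer-only control mean minus 3 SD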;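 also: depolarization triggered by choline at its EC90 following an EC20 pre-addition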
HEK293 MPD ctr: membrane potential effects in parental HEK293, counter-screen for CHT inhibitor project, cell-based, membrane potential dye; actives 4% (n = 2,400); choline response; active = decrease or increase beyond buffer ±3SD; shares compounds with CHT inh; AID 493222, 2011; membrane potential ratio readout (active if shifted either direction beyond buffer ±3SD; no single direction) at 10 µM;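 also: parental cells lack the transporter so any hit is non-specific; ratio is peak minus trough fluorescence over baseline after EC90 choline challenge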
CHT activ conf: CHT activators, confirmation, cell-based, membrane potential dye, duplicate | shares compounds with CHT allo act | CHT-expressing cells, membrane potential dye fluorescence (FDSS); % of choline EC20–EC90 response window; HEK293 expressing CHT LV-AA mutant; choline added at its EC20 | activation, % at 10 µM | actives 91% (n = 2,500) | AID 504833, 2011;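 active = primary screen active, with duplicate mean activation above negative control mean plus 3 SD, cut at about 11% in these data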
HEK293 MP dye: membrane potential response in parental HEK293 cells, counter-screen for CHT activator project, cell-based, membrane potential dye. shares compounds with CHT allo act. membrane potential dye fluorescence (FDSS); measured after EC20 choline addition. ratio readout change at 10 µM, hits read low. actives 62% (n = 2,500). AID 623908, 2012;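 active = duplicate-averaged ratio beyond 3 SD from buffer wells, up or down, though filed actives are nearly all decreases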
TMEM16A reconf: TMEM16A chloride channel inhibitors, confirmation, cell-based, re-confirmation; shares compounds with TMEM16A inh; HEK293 TMEM16A/YFP-H148Q, iodide quench fluorescence; ionomycin added to raise cell calcium; inhibition, % at 10 µM; actives 39% (n = 2,300);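 active = mean duplicate percent inhibition, scaled so buffer wells are 0 and the reference blocker 100, over three buffer SD above buffer mean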
HEK293 Ca mobil: calcium mobilization in TMEM16A/YFP HEK293 cells, confirmation, counter-screen for TMEM16A inhibitor project; AID 652231, 2013; Fluo4 calcium mobilization; calcium response (% of ionomycin), % at 10 µM; actives 2% (n = 2,300); shares compounds with TMEM16A inh;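 active = duplicate-averaged calcium signal over 20% of the ionomycin maximum, relative to buffer baseline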;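 also: each well's signal is peak minus trough fluorescence divided by its pre-addition baseline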
Parental YFP cnt: iodide YFP quench changes in parental YFP-HEK293, counter-screen for TMEM16A inhibitor project, cell-based; shares compounds with TMEM16A inh; ionomycin; YFP ratio F(max-min)/F0 at 10 µM; 2,300 tested, under 10 active; AID 652233, 2013;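 active = yellow fluorescent protein signal ratio exceeding the buffer control mean by over 5 SD of those controls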;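 also: ratio is mean of duplicate wells from kinetic YFP trace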
ClC-1 inh: ClC-1 chloride channel inhibition, selectivity assay for TMEM16A inhibitor project, cell-based, voltage-dependent ClC-1; shares compounds with TMEM16A inh; ratio percent, % at 10 µM; 2,300 tested, under 10 active; CHO ClC-1-YFP, iodide influx fluorescence quench; iodide control reads 0, buffer control 100;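 active = duplicate-mean ratio percent above the mean of iodide-only control wells, which defines zero, plus 5 of their SD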;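 also: higher percent means stronger block of ClC-1 iodide influx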
Each line names hits and unclear results; the compound was inactive in the other large screens (follow-up assays come after a bar, where shown); ! = not confirmed by another sample. Most compounds without a hit are left out; they make up all but 2.5% or so of the library.

O=[N+]([O-])c1ccc(N2CCCCC2)c2ncccc12	none
NCCCC(=O)OC1N=C(c2ccccc2Cl)c2cc(Br)ccc2NC1=O (stereo not drawn)	none
C#CC[N+]1(C)[C@@H]2CC(OC(=O)C(CO)c3ccccc3)C[C@H]1C(O)C2 (stereo partly drawn)	none
Clc1ccc(CCC(Cn2ccnc2)Sc2c(Cl)cccc2Cl)cc1 (stereo not drawn)	none | CHT activ conf 30 | HEK293 MP dye -27
N=C1c2ccccc2CN1c1cccc([N+](=O)[O-])c1	none | CHT activ conf 54 | HEK293 MP dye -38
S=P(Nn1cnnc1)(c1ccc(Br)cc1)c1ccc(Br)cc1	none
CNC(=S)N(C)CCc1cc2c(c(OC)c1/C=C1/C(=O)NC(=O)N(C)C1=O)OCO2	CHT allo act 6.6 | CHT activ conf 37 | HEK293 MP dye -54
COC(=O)C(C)NC(=S)N1CC2C[C@@H](C1)Cn1c2cccc1=O (stereo partly drawn)	none
CN1CCc2nc3sc(C#N)c(N)c3c(-c3cccs3)c2C1	CHT allo act 8.5 | CHT activ conf 39 | HEK293 MP dye -59
O=c1cc(C(F)(F)F)c2cc3c4c(c2o1)CCCN4CCC3	none
C=CCn1c(O)c(C=Nc2ccc(N(CC)CC)cc2)c(=O)[nH]c1=O	none
COc1ccc(NC(=O)N2CCC3(CC2)OCCO3)cc1OC	none
Cc1cccc(N2CCc3c2nc2ccccc2c3N)c1	CHT inh -9.3! | CHT inh conf 56% | HEK293 MPD ctr inactive | CHT activ conf 33 | HEK293 MP dye -56
COc1cc2c3c(c1OC)-c1cc(O)ccc1CC3NCC2 (stereo not drawn)	none | CHT activ conf 48 | HEK293 MP dye -42
Cc1cc(C)n2nc(C)[n+](C)c2n1	CHT allo act 8 | CHT activ conf 60 | HEK293 MP dye -34
O=C1Nc2ccccc2/C1=C/c1cnc[nH]1	none | CHT activ conf 45 | HEK293 MP dye -30
N=C1c2ccccc2CN1NC(=O)c1ccccc1	none
CCOC(=O)c1c(N)n(CCN2CCCCC2)c2nc3ccccc3nc12	none | CHT activ conf 29 | HEK293 MP dye -42
COc1ccc2c3c1OC1C(=O)CC[C@@]4(O)[C@@H](C2)N(C)CC[C@]314 (stereo partly drawn)	none (no result: TMEM16A inh, CHT inh, CHT allo act)
COc1cc2nc(N3CCN(C(=O)C4CCCO4)CC3)nc(N)c2cc1OC (stereo not drawn)	CHT allo act 8.3! | CHT activ conf 43 | HEK293 MP dye -28
Cc1cc(N2CCOCC2)nc2ccc(NC(=O)CCC(=O)N3CCC4(CC3)OCCO4)cc12	none | CHT activ conf 53 | HEK293 MP dye -38
CCC(=NCCc1ccccc1)c1c(O)n(C)c(=O)n(C)c1=O	TMEM16A inh 25, CHT inh -5.6 | CHT inh conf 53% | HEK293 MPD ctr inactive | TMEM16A reconf inactive | HEK293 Ca mobil inactive | Parental YFP cnt inactive | ClC-1 inh inactive
CC(=NCCCn1ccnc1)c1c(O)n(C)c(=O)n(C)c1=O	none | CHT activ conf 48 | HEK293 MP dye -34
COc1ccc2c(c1O)C13CCN(C)C(C2)C1CCC(=O)C3 (stereo not drawn)	none (no result: PKA-R1A act, PKA-R2B activ)
CC(CCN1CC1)=NNC(=O)Nc1cccc2ccccc12	none (no result: TMEM16A inh, CHT inh, CHT allo act)
O=[N+]([O-])c1ccc(C[n+]2c(-c3ccccc3)cc(-c3ccccc3)cc2-c2ccccc2)cc1	none | CHT activ conf 49 | HEK293 MP dye -47
N=C1c2ccccc2CN1c1ccc(F)c([N+](=O)[O-])c1	none | CHT activ conf 46 | HEK293 MP dye -26
CCOC(=O)C1(CCc2ccccc2)CCN(Cc2ccc(NC(C)=O)cc2)CC1	none
C[C@@H]1C2C[C@@]34COC(=O)C3=CC=C[C@H]4[C@@]13C[C@H](c1ccoc1)O[C@@H]3O2	none (no result: PKA-R1A act, PKA-R2B activ, ANO1 activ)
COC(=O)C1=C(c2cccc(C#N)c2)C[C@@H]2CC[C@H]1N2C(=O)N1CCCC1	none (no result: TMEM16A inh, CHT inh, CHT allo act)
O=[N+]([O-])c1ccc(N2CCCC2)cc1N/N=C1\CN2CCC1CC2	CHT allo act 6.5 | CHT activ conf 55 | HEK293 MP dye -73
